Compound activity deposited in PubChem BioAssay by National Center for Advancing Translational Sciences (NCATS).
NPC1 promoter act – NPC1 promoter activation; hit rate 2.4% among 320,000; Huh7 NPC1 promoter luciferase reporter, 24 h; Potency, µM (series often up to 9.22 µM), for the others: top-dose activation, most hits filed as activators; also: % of control where 0% means no effect; nearly all actives have a fitted effect of over 60% in size
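Huh7 cells stably carrying NPC1 promoter–luciferase, plated in Opti-MEM with 10% FBS for 2 h, were exposed to compound in DMSO for 24 h at 37 °C; luciferase reagent was added for 10 min and luminescence read.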
Rab9 prom act – Rab9 promoter activation; Potency, µM (doses to about 9.22 µM), without a hit: at the top dose activation, negative = inhibition, actives largely listed as activators; hit rate 2.8% among 320,000; Huh7 Rab9 promoter-luciferase reporter, luminescence, 24 h; also: % of control where 0% means no effect; nearly all actives have a fitted effect of over 60% in size
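Luminescence from Amplite-detected luciferase (10 minutes, ambient) reports Rab9 promoter activation. Before that, stable Rab9-luciferase Huh7 cells (1500/well, reduced-serum OP-MEM I plus 10% FBS) were exposed to compound for 24 hours at 37C.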
ELG1 repair inh – inhibitors of ELG1-dependent DNA repair in HEK293T cells | HEK293T ELG1-luciferase reporter, luminescence, 16 h; DNA damage induced by 5-fluorouridine | Potency, µM (top dose mostly 46.1 µM), for the others: at the highest dose activity change, negative = inhibition, usual class: inhibitors | hit rate 2.3% among 330,000 | AID 504467; also: % is scaled to controls: 0 for no effect and ±100 for the full control effect; nearly all actives have a fitted effect of over 55% in size
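Reporter activity after DNA damage by 5-fluorouridine is monitored. Compound-treated cells incubate 16 hr at 37 °C, then ONE-Glo is added for 30 min before luminescence reading.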
ELG1 genotox – induces genotoxicity in HEK293T cells with luciferase-tagged ELG1; Potency, µM (titrated, usually from 46 µM), for inactives: at the top dose activity change, positive = activation, actives largely listed as activators; hit rate 1.3% among 330,000; AID 504466; HEK293T ELG1-luciferase reporter, luminescence, 16 h; also: % of control where 0% means no effect; nearly all actives have a fitted effect of over 60% in size
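ELG1-luciferase HEK293T cells, 2,000/well; compound pinned in; 16 hr, 37 °C, 5% CO2; ONE-Glo, 30 min RT; luminescence on CCD imager.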
SMN2 splice up – enhancers of SMN2 splice variant expression; HEK293 SMN2-luciferase splicing reporter, luminescence, 30-36 h; Potency, µM (doses to about 46.1 µM), for inactives: at the highest dose activity change, positive = activation, usual class: activators; hit rate 2.8% among 210,000; AID 1458; also: % of control where 0% means no effect; nearly all actives have a fitted effect of over 55% in size
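HEK293 cells carry an SMN2 minigene-luciferase reporter in which exon 7 inclusion puts luciferase in frame. Cells were seeded at 2000 cells/well, attached for 10-12 hours, then exposed to compounds for 30-36 hours at 37C before ONE-Glo luminescence.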
FLuc modulator – counter-screen for miR-21 project: firefly luciferase inhibitors or activators; purified FLuc, Km substrates, luminescence inhibition; Potency, µM (doses to about 57.5 µM), for the others: at the highest dose activity change, negative = inhibition, most hits filed as inhibitors; hit rate 6.9% among 360,000; P08659;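 also: plate controls were vehicle for no effect and reference inhibitor for full effect; nearly all actives have a fitted effect of over 55% in size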
Target sequence (P08659 whole entry, looked up): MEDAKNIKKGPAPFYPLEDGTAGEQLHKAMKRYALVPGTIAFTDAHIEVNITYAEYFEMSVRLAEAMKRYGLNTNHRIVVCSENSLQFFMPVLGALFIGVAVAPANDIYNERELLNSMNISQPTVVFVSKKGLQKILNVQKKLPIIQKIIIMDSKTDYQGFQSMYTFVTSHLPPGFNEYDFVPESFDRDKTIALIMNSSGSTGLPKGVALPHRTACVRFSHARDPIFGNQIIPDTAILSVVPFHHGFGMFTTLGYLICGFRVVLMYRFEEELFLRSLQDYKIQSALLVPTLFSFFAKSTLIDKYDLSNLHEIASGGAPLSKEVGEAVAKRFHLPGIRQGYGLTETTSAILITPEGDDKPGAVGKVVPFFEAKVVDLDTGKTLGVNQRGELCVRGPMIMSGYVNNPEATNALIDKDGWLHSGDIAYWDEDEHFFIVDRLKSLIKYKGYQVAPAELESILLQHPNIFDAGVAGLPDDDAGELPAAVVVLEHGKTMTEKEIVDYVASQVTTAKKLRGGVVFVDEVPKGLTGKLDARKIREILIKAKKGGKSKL
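Purified P. pyralis luciferase, 10 nM final, with Km-level 10 uM D-luciferin and 10 uM ATP in 50 mM Tris acetate pH 7.5, 10 mM Mg acetate, 0.01% Tween-20, 0.05% BSA; 6-point qHTS titration about 60 µM downward; luminescence read.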
* hit, by the source's call; ? = inconclusive; / = not tested or not shown; [ ] = remark or other dose. Rows were chosen to be rich in hits. Some 9.3% of all compounds tested hit in one or more screens of this group. Calls follow the shape of the dose curve; as a rule, active = well fitted curve in the direction sought with a large enough effect; inconclusive = small, poorly fitted or top-dose-only effect, or another doubt; inactive = no such curve, though single readings can be large; an effect the other way counts as inactive or inconclusive. Potency is read from the fitted curve at half-maximal effect.

SMILES | NPC1 promoter act | Rab9 prom act | ELG1 repair inh | ELG1 genotox | SMN2 splice up | FLuc modulator
Cc1ccc(-n2cccc2/C=C2/C(=N)N3C(=NC2=O)SN=C3S(C)(=O)=O)cc1 | -1% | 2% | -13% | 0% | -15% | 19µM*
CCOc1ccccc1Nc1ccnc2cc(Cl)ccc12 | -1% | -4% | -10% | -7% | / | 2%
O=C1CCCC(O)=C1N=Nc1ccc2c(c1)OCO2 | ? | 3.2µM* | ? | 16µM* | 16µM* | 9.5µM*
Fc1cc(Br)ccc1COc1ccc(-c2nnco2)cc1 | 2.5µM* | 2.5µM* | ? | ? | / | ?
COCCn1c(SCC(=O)N2CCCCC2)nc2c(c1=O)SC(C)C2 (centres undefined) | 3% | 2% | 3% | 3% | / | -3%
O=C(CSc1nnc(NC(=O)c2ccccc2[N+](=O)[O-])s1)NCC1CCCO1 (centres undefined) | 6% | 4% | ? | 2% | / | 17µM*
CN(Cc1ccc(F)cc1)C(=O)c1cccc(S(=O)(=O)N2CCN(c3ccccc3)CC2)c1 | -4% | -5% | 18µM* | -3% | / | 8%
C=CCc1ccc(OC)c(OC)c1 | 2% | -5% | ? | 3% | -2% | 2%
CCOC(=O)c1c(C)[nH]c(C(=O)COC(=O)/C=C/c2ccc(O)c(OC)c2)c1C | 1% | 0% | -8% | 1% | -44% | -1%
CCOc1cc(C)c(S(=O)(=O)N2CCCC2)cc1C | -3% | -2% | -1% | -1% | -21% | 1%
Cn1c(C(=O)Nc2ccc3c(c2)OCCO3)cc2sccc21 | 1.3µM* | 1.1µM* | ? | 2.1µM* | 7.1µM* | 1.1µM*
CC(=O)c1cccc(Nc2nc(-c3ccccc3)cs2)c1 | 3.2µM* | 1.3µM* | ? | ? | 11µM* | 3.4µM*
COc1ccc(Nc2ncc3c(n2)CCN(Cc2sccc2C)C3)c(OC)c1 | / | / | / | / | / | -17%
COc1ccc(CCN(C)C(=O)c2ccc(COc3ccccc3)o2)cc1OC | -2% | 11% | -29% | 0% | / | 3%
COc1cc(/C=N/O)ccc1OCc1ccc(C(=O)O)cc1 | ? | 0.089µM* | ? | ? | 0.4µM* | 0.054µM*
O=C(N/N=C/c1cccnc1)c1cccc(Br)c1 | 2% | 20% | ? | 5% | / | ?
COc1cc(C(=O)Nc2ccc(N(C)C)cc2)cc(OC)c1OC | 4% | 24% | ? | ? | / | 3µM*
O=C(Cc1n[nH]c(=O)c2ccccc12)OCC(=O)c1ccc2c(c1)OCCO2 | -8% | -10% | ? | ? | -19% | 13µM*
Cc1cc(OCC(=O)Nc2ccc3c(c2)OCCO3)cc(C)c1Cl | 4% | 1% | 5% | 1% | 10% | ?
CC(C)=CC(=O)OCC(=O)Nc1cccc([N+](=O)[O-])c1 | 1% | 0% | 22% | -1% | / | -7%
O=C(N/N=C/c1cc(Br)c(O)c(Br)c1O)c1ccc2c(c1)OCCO2 | -31% | -36% | -7% | ? | / | 7.6µM*
CCOc1ccc2ccccc2c1/C=N/NC(=O)c1ccc(C)nc1 | 0% | 3% | 2% | 6% | / | 4.8µM*
CCOC(=O)Cc1csc(NC(=O)c2ccc(Cl)s2)n1 | -11% | 1% | -25% | 13% | / | ?
Cc1cc(-c2cn3ccccc3n2)c(C)n1-c1ccccc1 | 1.6µM* | 1.1µM* | ? | 15% | 5.6µM* | 0.76µM*
O=C(CCl)Nc1cccc(S(=O)(=O)N2CCCCCC2)c1 | -26% | -14% | ? | -16% | / | -1%
SMILES | NPC1 promoter act | Rab9 prom act | ELG1 repair inh | ELG1 genotox | SMN2 splice up | FLuc modulator
CCC1(c2cccc(Cl)c2)NC(=O)N(Cc2cc(C(=O)OC)c(C)o2)C1=O (centres undefined) | 1% | -4% | ? | -15% | / | 1%
Cc1ccc2cccc(S(=O)(=O)NC3CCS(=O)(=O)C3)c2n1 (centres undefined) | -2% | 0% | -2% | -11% | 13% | -6%
CCNC(=S)N1CCN(c2ccc([N+](=O)[O-])cc2)CC1 | 1% | -1% | -1% | -4% | -27% | 6%
COc1ccc(C(=O)Nc2ccc3ncccc3c2)cc1 | 0.28µM* | 0.28µM* | ? | 0.65µM* | / | 0.43µM*
COc1ccc(-c2cc(-c3nnc(COC(=O)c4ccc(O)cc4)o3)c3ccccc3n2)cc1OC | -5% | -10% | ? | -13% | -25% | ?
CCOC(=O)COn1c(=O)c(-c2cc3ccccc3o2)[n+]([O-])c2ccccc21 | ? | 2.2µM* | ? | ? | 14µM* | 2.4µM*
CCOC(=O)c1ccc(NC(=O)C2CCCO2)cc1 (centres undefined) | ? | 6.3µM* | ? | 27% | 43% | ?
Cc1cc(N)n(-c2cc(C)c3ccccc3n2)n1 | -4% | ? | ? | ? | 11µM* | 2.7µM*
Cc1cccc(/C(N)=N/OC(=O)CCCc2ccccc2)c1 | 13% | 9% | 26% | ? | / | 9.5µM*
CCCC[n+]1c(-c2ccc(Cl)cc2Cl)csc1Nc1ccccc1 | 12% | 19% | -9% | -1% | -5%[1.84 µM] | ?
Cc1ccc2nc(-c3cccc(S(=O)(=O)N(C)C)c3)cn2c1 | ? | 3.2µM* | ? | 12% | 16% | ?
CCc1nonc1NC(=O)c1oc2ccc(Br)cc2c1C | 21% | 24% | ? | 10% | -1% | 0%
